Most compounds without a hit are left out; they make up all but 13% or so of the library.
CHX counter = Cycloheximide Counterscreen for Small Molecule Inhibitors of Shiga Toxin; AID 2314, 2010; 300,000 tested, 12% active; cell reporter, cycloheximide protein synthesis inhibition counterscreen; max response, %; in the data active = max response mostly above about 13%, no sharp cut-off; inactive = mostly below about 14%; note: read at 38.3 µM for the half of the compounds with a filed dose; 0% is about no effect
FMDV antiviral = High Throughput Screening for Foot and Mouth Disease Virus Antivirals; 410,000 tested, 1.2% active; FMDV antiviral cell-based qHTS; Potency, µM (series often up to 57.9 µM), for the others: top-dose activity change, negative = inhibition, hits mostly inhibitors; calls by dose curve; tested in HEK293T cells; note: read-out not given here; potency is the fitted concentration of half-maximal effect; % is set by controls: 0 for no effect and ±100 for the full control effect; nearly all actives have a fitted effect of over 45% in size
LASV entry inh = qHTS for Inhibitors of binding or entry into cells for Lassa Virus. Lassa virus pseudotype entry inhibition, cell reporter. Potency, µM (doses to about 37.9 µM), inactives show at the highest dose activity change, negative = inhibition, most hits filed as inhibitors. 300,000 tested, 1.2% active; calls by dose curve; tested in HEK293 cells; note: potency is the fitted concentration of half-maximal effect; % is set by controls: 0 for no effect and ±100 for the full control effect; nearly all actives have a fitted effect of over 50% in size
MARV entry inh = qHTS for inhibitors of binding or entry into cells for Marburg Virus; Marburg virus pseudotyped entry inhibition, cell reporter; Potency, µM (top dose mostly 37.8 µM), for the others: at the top dose activity change, negative = inhibition, usual class: inhibitors; 300,000 tested, 1.8% active; AID 540276, 2011; calls by dose curve; tested in HEK293 cells; note: potency is the fitted concentration of half-maximal effect; % is set by controls: 0 for no effect and ±100 for the full control effect
HCV inh = qHTS Assay for Inhibitors of Hepatitis C Virus (HCV); 340,000 tested, 3.4% active; Potency, µM (doses to about 41.8 µM), for inactives: at the top dose activity change, negative = inhibition, usual class: inhibitors; Huh7.5.1 HCVcc-Cre infection, luciferase reporter, 44 h; active = well fitted inhibition curve with a large enough effect; inconclusive = small, poorly fitted or top-dose-only effect, or another doubt; inactive = no such curve, though single readings can be large or run the other way; note: potency is the fitted concentration of half-maximal effect; % is set by controls: 0 for no effect and ±100 for the full control effect
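Reporter virus HCVcc-Cre (~0.5 moi) infects cells exposed to compound; seeding density 1,000 cells/well with 4 h settling beforehand. Luminescence, 15 sec read, taken 44 h post-infection following a 15 min RT substrate incubation.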
Shiga inhibitor = A qHTS for Small Molecule Inhibitors of Shiga Toxin. Vero cells, Shiga toxin protein synthesis inhibition reporter. inhibition, % at 38.7 µM. AID 2315, 2010. 290,000 tested, 9.2% active; in the data active = inhibition mostly above about 28%, no sharp cut-off; inactive = mostly below about 43%; note: 0% is about no effect
Numbers without * were called inactive; ? = inconclusive; · = no result given; [ ] = another dose, or the depositor's remark.

SMILES	CHX counter	FMDV antiviral	LASV entry inh	MARV entry inh	HCV inh	Shiga inhibitor
O=C(Oc1ccc(-c2cnc3ccccc3n2)cc1)c1ccco1	23.2*	16.5%	-4.0%	?	?	64.4
Cc1cccn2c(CNCCCOc3cccnc3)c(C(=O)N3CCOCC3)nc12	0.5	-2.0%	3.3%	-8.0%[46.1 µM]	8.8%	5.5
O=C(c1ccc(Br)cc1)C(CN1CCOCC1)c1ccccc1 (configuration not stated)	4.9	17.8µM*	?	?	1.0%	26.1
O=C(Cc1c(F)cccc1Cl)Nc1ccccn1	9.9	31.9%	17.8%	3.1%	17.7%	36.7*
COc1ccc(-c2csc(NC(=O)Cn3nc(C)cc3C)n2)cc1	-1.5	-15.4%	-11.5%	-9.3%[46.1 µM]	-27.5%	-12.5
CCOC(=O)N1CCN(c2ccc(C(F)(F)F)cn2)CC1	20.5*	-12.7%	?	12.0%	8.2%	27.8
C=CCn1c(SCC(=O)Nc2sccc2C(N)=O)nc2ccc(Cl)cc2c1=O	11.4	?	?	?	7.94µM*	-14.8
Cc1cc(/C=C(\C#N)C(=O)Nc2ccc(F)cc2)c(C)n1-c1ccc(N2CCOCC2)c([N+](=O)[O-])c1	-2.5	?	-33.7%	?	?	-2.4
Nc1ccc2c(c1)C(=O)c1ccccc1C2=O	·	84.4%	-1.4%[46.1 µM]	16.0%	?	·
O=C(N/N=C/C=C/c1ccco1)c1ccccc1Cl	18.0	17.9%	-24.3%[46.1 µM]	?	8.9%	41.8
COC(=O)c1cccc(COC(=O)c2ccc(N(C)C)cc2)c1	-3.2	33.2%	3.5%	-8.6%	-7.5%	18.6
COc1cc(/C=C/c2ccc3cccc([N+](=O)[O-])c3n2)ccc1OCC(=O)O	-6.0	29.7%	·	·	8.2%	-7.2
O=C(COC(=O)c1ccco1)c1ccc(F)cc1	54.6*	55.1%	29.1%	3.0%[46.1 µM]	10.5%	110.3*
Cc1cc(NC(=O)c2ccccc2F)cc(C)c1OCC(=O)N1CCOCC1	12.2	15.6%	-18.8%	?	-2.3%	20.2
Nc1ccc(-c2nnn(Cc3ccccc3)n2)cc1	·	35.6%	-1.0%[46.1 µM]	?	-12.6%	·
O=C(NNC(=O)C12CC3CC(CC(Cl)(C3)C1)C2)c1csc(N2CCOCC2)n1	-6.1	0.7%	1.7%	6.9%[46.1 µM]	8.8%	-8.8
O=C(Nc1nc2ccccc2[nH]1)c1ccc(Br)o1	47.2*	3.0%	?	?	-6.5%	83.5*
COc1cc(CN2CCC(Cc3ccccc3)CC2)cc(OC)c1OC	-1.5	?	·	·	-26.4%	-8.0
Cc1ccc(N(C)S(=O)(=O)c2cccc(C(=O)Nc3nc4ccccc4[nH]3)c2)cc1	36.1*	0.0%	16.4µM*	11.6µM*	11.2µM*	39.0*
Cc1nc(Nc2ccc(S(N)(=O)=O)cc2)sc1-c1ccccc1	30.7*	29.9%	-8.9%[46.1 µM]	?	?	47.3
CCSc1ccccc1C(=O)Nc1cc(OC)c(OC)c(OC)c1	-2.4	-12.1%	8.1%	8.8%[46.1 µM]	?	-9.8
COc1ccc(NC(=O)c2cc(-c3cc(C)c(C)cc3O)n[nH]2)c(OC)c1	-4.1	-9.6%	11.6%	3.0%	-6.9%	-25.9
CCCNC(=O)c1n[nH]c2c1CC(C(C)(C)CC)CC2 (configuration not stated)	·	5.3%	·	·	1.1%	·
Cn1nnc2cc(C(=O)Nc3ccc4ccccc4c3)ccc21	35.6*	73.3%	13.3%	-15.4%[46.1 µM]	?	108.3*
COc1ccc(C2c3[nH]c4ccccc4c3C[C@H]3C(=O)N(C)CC(=O)N23)cc1OC (some centres not stated)	-3.2	-17.1%	·	·	13.4%	-5.2
SMILES	CHX counter	FMDV antiviral	LASV entry inh	MARV entry inh	HCV inh	Shiga inhibitor
O=C(COC(=O)c1ccc(-c2ccc([N+](=O)[O-])cc2)o1)NC(=O)NC1CCCCC1	1.4	-20.0%	10.5%	6.0%	12.8%	2.1
CS(=O)(=O)N1CCN(c2ccc(NC(=O)Cc3ccccc3)cc2)CC1	21.9	·	-1.3%	-18.7%	-0.9%	43.5
Fc1ccccc1/C=N/Nc1ccc(Cl)nn1	10.1	51.9%	·	·	12.8%	37.7*
O=C(CO)N/N=C/c1ccc(Cl)cc1	-0.4	6.1%	24.2%[14.3 µM]	1.5%	·	-14.4
COc1ccccc1N1C(=O)NC(=O)/C(=C\c2cnn(-c3ccccc3)c2)C1=O	13.3	?	4.7%[46.1 µM]	?	-1.4%	47.5*
CCn1c(/C=N/n2cnnc2)nc2ccccc21	-2.1	·	-0.3%	-5.7%	13.0%	20.2
C/C(Cn1nnc([N+](=O)[O-])n1)=N\NC(=O)c1ccc(C)cc1	43.4*	-28.2%	?	?	?	81.8*
N#C/C(=C(/O)CCl)c1nc2c(s1)CCc1ccccc1-2	30.3*	25.1µM*	11.8%	20.5%[46.1 µM]	?	53.7*
CC(OC(=O)c1ccc(Cl)c(S(N)(=O)=O)c1)C(=O)NCC1CCCCC1 (configuration not stated)	·	2.6%	·	·	?	·
O=C(CSc1nnc(Cn2nnc3ccccc32)o1)Nc1ccc(Cl)cc1	0.7	8.7%	23.4%	8.3%	12.1%	-9.0
COc1ccc2c(c1)C(=O)[C@H](O)[C@@H](c1ccc(OC)c(Br)c1)O2	18.7*	20.8%	?	-43.5%	0.3%[8.37 µM]	53.6
Cc1cccc(OCC(=O)Nc2ccc3c(c2)OCCO3)c1	61.8*	33.4%	?	2.4%[46.1 µM]	?	111.4*
Cc1cc(C(=O)Nc2ccc(N3CCCCC3)cc2)no1	16.3*	-50.8%	11.2µM*	?	-10.9%	39.3
CN(C)S(=O)(=O)Oc1cc(Cl)ccc1C(=O)Nc1ccc(F)cc1F	34.9*	14.9%	-7.7%	3.1%[46.1 µM]	-26.5%	41.6
COc1ccc2nc(NC(=O)c3ccc([N+](=O)[O-])o3)sc2c1	34.4*	-1.2%	?	-0.7%	?	54.7*
CCOc1ccc(OCC)c(NC(=O)CSc2nc3cccnc3n2C)c1	1.1	17.8µM*	-28.0%	-21.1%	6.31µM*	-15.1
CC(=O)C1C(=O)CC(C)(O)C(C(C)=O)C1c1ccc(N(C)C)cc1 (configuration not stated)	-4.7	-13.1%	7.3%	1.8%	-2.9%	-21.0
COc1ccc(NC(=O)c2cccc(N3C(=O)C4C5C=CC(C6CC56)C4C3=O)c2)c(OC)c1 (configuration not stated)	-3.0	-29.9%	17.8µM*	?	-28.7%	0.5
CCCS(=O)(=O)c1c(S(=O)(=O)CCC)c2c(N)cccn2c1C(=O)c1ccc(Br)cc1	0.4	4.0%	?	?	?	-3.6
COc1ccc(C(=O)N2CCC(C(=O)Nc3ccccc3C)CC2)cc1OC	-0.3	-0.3%	-9.3%[46.1 µM]	?	-2.3%	-6.3
CC(NC(=O)Cc1ccc(-c2ccccc2)cc1)c1ccccc1 (configuration not stated)	-2.4	-12.8%	?	-3.5%	14.1µM*	18.6
CNC(=O)COc1coc(CN2CCN(c3ccccc3)CC2)cc1=O	-2.4	-13.5%	?	?	-3.5%	-9.5
Cc1ccc(CNC(=O)Nc2ccc(C)cc2)cc1	22.1*	56.3%	·	·	3.8%	60.7
Cc1cc(C(=O)NNS(=O)(=O)c2cccc(Cl)c2)nn1C(C)(C)C	-1.9	5.9%	·	·	0.9%	19.0
COc1ccc(-c2csc3ncnc(N4CCN(S(=O)(=O)c5ccc(C)c(C)c5)CC4)c23)cc1	·	-26.2%	?	?	11.2µM*	·
O=S1(=O)c2ccccc2N(Cc2ccccc2Cl)c2ccccc21	·	?	5.5%[46.1 µM]	·	·	·
CN(C)c1ccc(/C=C/c2ccc3ccccc3n2)cc1	-4.6	6.31µM*	·	·	?	-18.8

Compound activity as filed in PubChem.
